Assay outcomes (PubChem BioAssay)
The list is not random: actives were taken first. Their share in the collection is about 2.2%.
TMEM16A act: activators or potentiators of mouse TMEM16A chloride channel. Q8BHY3. HEK293 TMEM16A/YFP-H148Q/I152L, iodide quench fluorescence; active compounds read low. B-score at 10 µM. actives 0.3% (n = 340,000);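 active = fluorescence-ratio B-score plate-corrected deviation score at least 3 library SD below zero, with starting fluorescence score within 5 deviations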;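 also: channel opened by trigger with iodide after compound preincubation; score built on the fluorescence ratio of max minus min over baseline; more negative score means more quench and so TMEM16A activation or potentiation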
ANO1 block: inhibitors of mouse TMEM16A calcium-activated chloride channel; normalized B-score (activity score, 25-100; higher = stronger inhibition) at 10 µM; HEK293 TMEM16A/YFP iodide influx fluorescence, ionomycin; Q8BHY3; AID 588511; actives 1.2% (n = 310,000);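 active = ratio plate-corrected score three or more library SD toward inhibition, starting fluorescence score within five deviations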;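 also: score derived from kinetic fluorescence span divided by baseline fluorescence per well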
TLR9-MyD88 block: blocks human TLR9 binding to MyD88 | Q9NR96+Q99836 | CHO BLA complementation TLR9-MyD88, CCF4 FRET ratio | inhibition, % at 4.98 µM | actives 0.21% (n = 340,000) | AID 504734;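 active = inhibition above the mean over all tested compounds plus 3 SD, cut at about 21% in these data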;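 also: 0% = DMSO only wells and 100% = clavulanate BLA inhibitor control wells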
GRK2 inh: human GRK2 inhibition via aptamer displacement. AID 488847. P25098. bead flow cytometry, FAM-aptamer displacement from GRK2. actives 0.59% (n = 330,000). inhibition of aptamer binding, % at 10 µM;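 active = inhibition of aptamer binding above 40%, roughly 3 SD of noise, on plates passing a quality check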;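 also: median bead fluorescence of bound FAM aptamer so fluorescent compounds give negative values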
TLR4 MyD88 comp: blocks binding of human TLR4 to MyD88; HeLa CL3-4 TLR4/MyD88 BLA complementation, FRET ratio; O00206+Q99836; AID 861; inhibition, % at 8.4 µM; actives 0.18% (n = 200,000); in the data active = inhibition above about 25%;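 also: 0% = vehicle and 100% = reference inhibitor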
NOD2-RIPK2 inh: inhibitors of human NOD2-RIPK2 interaction; inhibition, % at 4.98 µM; O43353; CHO BLA complementation NOD2-RIPK2, CCF4 ratio; actives 0.38% (n = 360,000); AID 624267; in the data active = inhibition above about 21%;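 also: 0% = vehicle only and 100% = reference blocker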
Active calls of the source: *; i = inactive; x = no result given.

SMILES	TMEM16A act	ANO1 block	TLR9-MyD88 block	GRK2 inh	TLR4 MyD88 comp	NOD2-RIPK2 inh
C[C@H](NC(=O)c1[nH]cnc1C(=O)Nc1ccc(Cl)cc1)c1ccccc1	i	x	-6.5	0.0	x	0.6
CCN(CC)CCNC(=O)c1ccc(NC(=O)c2cn(-c3ccc(F)cc3)nc2-c2cccc(OC)c2)cc1	i	i	-10.0	0.0	x	-2.1
CSc1ccc2c(c1)N(CCC1CCCCN1C)c1ccccc1S2 (stereo unspecified)	i	25*	-2.1	0.0	-14.3	6.8
Cc1[nH]nc(-c2ccc(O)cc2O)c1-c1ccc(Cl)cc1	i	100*	-4.5	0.0	1.9	-15.7
COc1ccc(CN(CC2CCC(C(=O)O)CC2)C(=S)Nc2ccc(C)c(Cl)c2)cc1 (stereo unspecified)	i	i	8.9	0.0	-2.2	2.5
Cc1ccc(S(=O)(=O)N2[C@H](CC(=O)c3cccc4ccccc34)OC[C@@H]2C)cc1	x	x	x	x	x	-11.3
CCN(CC)S(=O)(=O)c1ccc(O)c(NC(=O)COc2ccc(S(=O)(=O)N3CCOCC3)cc2)c1	i	x	-8.6	x	x	-3.1
CCN=c1scc(-c2ccc3c(c2)NC(=O)CO3)n1N=C1CCCC1	i	100*	-1.3	0.0	1.4	-13.3
Cc1ccc2c(C)c(C(=O)Nc3c(C)n(C)n(-c4ccccc4)c3=O)oc2c1	-18.9*	i	-1.1	2.0	10.5	-7.6
CC(C)OC(=O)c1ccc(Cn2nnc3ccccc3c2=O)cc1	i	100*	-4.7	3.0	1.2	3.9
O=C(NC1CCCCC1)C(CCc1ccccc1)n1c(=O)c(-c2ccccc2)nc2ccccc21 (stereo unspecified)	x	x	x	x	x	-14.9
COc1ccc(C(=O)/C=C2\Sc3ccccc3N2C)cc1	i	i	x	0.0	-15.6	0.2
Cc1cc(Cl)c(S(=O)(=O)NC(C(=O)O)C(C)C)cc1OCC(=O)NC1CCCCC1 (stereo unspecified)	i	i	7.3	0.0	1.7	2.0
O=C1Nc2ccc(C(F)(F)F)cc2N2CCCC12 (stereo unspecified)	x	i	x	0.0	x	x
CCSc1nnc(NC(=O)C(C)(C(F)(F)F)C(F)(F)F)s1	i	i	-5.6	0.0	2.1	3.1
Nc1cc(=O)[nH]c(SCC(=O)Nc2cccc(S(=O)(=O)N3CCCCC3)c2)n1	i	x	-10.6	2.0	x	-4.5
Nc1ccn([C@@H]2O[C@H](CNC(=O)[C@@H](Cc3cn(COCc4ccccc4)cn3)NC=O)[C@@H](O)[C@H]2O)c(=O)n1	x	x	-3.0	x	x	-9.8
CCOC(=O)COc1cccc(C2NC(=O)c3ccccc3O2)c1 (stereo unspecified)	i	i	-6.6	4.0	x	-6.9
CC(C)[C@@H]1CC[C@@H](C)C[C@H]1O	x	x	x	x	x	-12.0
Cc1cc(C)c(C(=O)CSc2nnc(-c3ccccc3Br)o2)cc1C	-5.05*	x	-6.7	x	3.9	-20.6
Cc1ccc(NC2c3ncccc3C(=O)N2Cc2ccco2)c(C)c1 (stereo unspecified)	i	i	-1.1	2.0	-20.9	0.3
CCc1nc2ccc(C(=O)Nc3cc(-c4ccccc4)ccc3OC)cn2c1N(CCN(C)C)CC1CC1	x	x	x	x	x	-3.1
C=C1/C=C(\C)[C@](C)(O)C[C@H](O)CC(=O)[C@H](O)[C@@H](O)[C@H](C)C[C@H](C)OC(=O)/C(C)=C/CC/C=C/[C@@H]2O[C@H]2C[C@H](C)C1	x	x	x	2.0	x	x
C=CCN=C(NC#N)SCC(=O)c1cccc(OC)c1	i	25*	-12.0	0.0	4.5	6.1
C/C(=C\C(=O)c1ccc(Br)cc1)NCc1ccc2c(c1)OCO2	i	100*	6.6	0.0	13.6	-1.3
SMILES	TMEM16A act	ANO1 block	TLR9-MyD88 block	GRK2 inh	TLR4 MyD88 comp	NOD2-RIPK2 inh
COc1cccc(-c2coc3c(C)c4oc(=O)c(CCC(=O)O)c(C)c4cc23)c1	i	100*	-2.7	1.0	x	-5.5
CC(=O)c1ccc2c(c1)N(CCCN1CCC(CCO)CC1)c1ccccc1S2	i	i	6.7	0.0	x	-1.1
CCOC(=O)c1nnn(-c2nonc2-n2cccc2)c1CCl	i	i	-1.8	4.0	11.4	-9.9
C[n+]1c(-c2ccccc2)cc2c(=Cc3ccccc3)c3ccccc3n21	-10*	x	-10.7	x	x	-7.8
COc1cc(S(=O)(=O)NCC2OCCc3ccccc32)ccc1-n1cnnn1 (stereo unspecified)	i	i	3.6	0.0	-4.4	9.8
COc1ccc2cc(-c3ccccc3)c(=O)oc2c1	i	i	-3.7	0.0	x	-7.6
CC(C)CSC1=NSC2=NC(=O)/C(=C\c3ccccc3)C(=N)N12	i	25*	6.0	2.0	-16.6	7.3
CCCCNC(=S)Nc1ccc([N+](=O)[O-])cc1	i	100*	5.8	0.0	1.6	-3.1
O=C(CN1CCCCC1)Nc1cc(Cl)ccc1Oc1ccccc1	i	100*	-11.2	2.0	-2.7	-1.6
COC1=C/C(=C/c2c(N)n3nc(CC(=O)N4CCCC4)sc3nc2=O)C=CC1=O	-5.71*	i	8.8	7.0	x	0.3
COCC(=O)N1CCC(n2nccc2NC(=O)CCOc2ccccc2)CC1	i	i	4.5	4.0	x	-6.7
O=C(C1=C(O)C(=O)N(CCN2CCOCC2)C1c1cccc(F)c1)c1cc2ccccc2o1 (stereo unspecified)	i	i	-0.1	1.0	x	-12.0
Cc1ccc(C(=O)N2CCN=C2SCc2ccc([N+](=O)[O-])cc2)cc1	-5.8*	i	-2.9	0.0	7.2	-3.2
COc1ccc(/C=C/c2nc3ccccc3c(=O)o2)cc1	i	i	2.5	0.0	x	7.3
CCc1oc2ccccc2c1C(=O)c1cc(Br)c(O)c(Br)c1	i	100*	2.0	1.0	-6.0	7.4
COc1ccc(NS(=O)(=O)c2ccc(-n3nnc4ccccc43)c([N+](=O)[O-])c2)cc1	i	25*	-10.2	0.0	1.3	-5.4
Cc1ccc(N2C(=O)[C@@H]3C(c4cccnc4)=NO[C@@H]3C2=O)c(C)c1	i	25*	-2.6	0.0	x	2.7
CC1(C(=O)NC2CCCCC2)CCC(=O)N1CC(F)(F)F (stereo unspecified)	x	x	x	x	x	-5.2
COc1ccc(OC)c(S(=O)(=O)N2CCN(c3ncccn3)CC2)c1	i	i	6.5	0.0	x	-5.8
CC1Oc2cc3oc4c(O)c(O)ccc4c(=O)c3c(O)c2C1(C)C (stereo unspecified)	i	100*	-0.6	0.0	x	14.3
